# Screening data: PubChem BioAssay, National Center for Advancing Translational Sciences (NCATS)
# This is one part of a sample in which hits are shown more often than they occur.
# Pf Dd2 growth = inhibitors of Plasmodium falciparum Dd2 growth; P. falciparum Dd2 growth, SYBR Green, 72 h; Potency, µM (series often up to 28.9 µM), for the others: at the highest dose activity, negative = inhibition, hits mostly inhibitors; actives 4.3% (n = 120,000); active means well fitted inhibition curve with a large enough effect;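 further: plate controls were DMSO vehicle for no effect and reference drug for full effect; nearly all actives have a fitted effect of over 65% in size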
#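 Readout: SYBR Green fluorescence, 485 nm excitation, 535 nm emission, after ~16 h lysis at 37C. Before that, Dd2-infected red cells (2.5% hematocrit) grew 72 h with compound, 29 uM top final concentration.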
# The depositor's hits bear a star; i = inactive; [ ] = dose if it differs, or a comment. Potency means the concentration at half of the fitted maximal effect.
SMILES,Pf Dd2 growth
CC(C)NC(=O)c1ccc2c(c1)N(Cc1cccc(Cl)c1)C(=O)c1ccccc1S2=O (stereo not given),23.2%
COc1ccc(C(=O)N2CCN(C(=O)COc3ccc(C)cc3)CC2)cc1OC,23.9%
O=C(c1ccco1)N1CCc2nn(Cc3ccccc3)c(=O)n2CC1,i
Cc1cccc(C(=O)N2CCCC(c3nc(C(C)C)no3)CCNC(=O)CC2)c1 (stereo not given),-10.1%
CCNc1ncc(CN2CCC(N)(C(=O)O)C2)cn1 (stereo not given),4.4%
O=C(Nc1cccc(-c2nnc3n2CCCC3)c1)C1CCCC1,i
CCCCc1nc2cc(C(=O)N3CC(Oc4ccccc4OC)C3)ccc2o1,-15.8%
O=C(COc1ccc(Cl)cc1)N1CCN(c2cc(-c3ccccc3)[nH]n2)CC1,-3.5%
CNC(=O)NC[C@H]1CCN(Cc2ccccc2)C[C@H]1N(C)C,-1.5%
O=C(Nc1ccc(-c2cccc(F)c2)cc1)C1CCCN(C(=O)c2ccncc2)C1 (stereo not given),7.08µM*
Cc1nn2c(c1-c1ccccc1C(C)C)N(C(=O)c1cccnc1)CCC2,i
COc1ccc(NC(=O)C2(C)CCCCC(=O)N2)cc1F (stereo not given),-7.1%
CCN1CCN(C2(C(=O)NCCc3ccccc3)Cc3ccccc3C2)CC1,5.01µM*
O=C(c1ccnnc1)N1C[C@@H](COCC2CC2)[C@H](c2ccccn2)C1,20.1%
COc1cc(NC(=O)O[C@@H]2CC[C@]3(C)C(CC[C@@H](O)[C@H]3CC(=O)N3CCCC3)[C@]2(C)CO)cc(OC)c1 (stereo not given in full),-14.4%
Cc1nc2c(c(-c3ccc(O)cc3)n1)CN(Cc1ccccn1)CCC2,i
Cc1nc2c(c(-c3ccc(O)cc3)n1)CN(Cc1ccc(C(F)(F)F)cc1)CCC2,0.891µM*
COc1ccc(-c2noc(CN(C(=O)C(C)Oc3ccc(C)cc3)C(C)C)n2)cc1 (stereo not given),10µM*
N#Cc1cccc(CN2CCCCCNC(=O)[C@@H]3CCC[C@@H]32)c1,-8.6%
O=C(NCCCN1CCCC1=O)C1Cn2cccc2C(=O)N1Cc1cccnc1 (stereo not given),3.7%
COCC(=O)N1CCN(C(=O)CSCC(=O)O)C[C@H]1C(=O)N[C@H]1CCCNC1=O,-16.7%[44.1 µM]
NC(=O)[C@@H]1CN(C(=O)c2ccccc2F)C[C@H]1COc1ccccc1,9.2%
Cc1ncc2c(c1CNC(=O)Cn1cnc3ccccc3c1=O)CCNC2,-5.2%
CN(C)C(C(=O)N1CCN(Cc2nccn2C)CC1)c1cccc(F)c1 (stereo not given),-4.7%
COC[C@@H]1CN(C(=O)c2cn[nH]c2C)C[C@H]1c1ccncc1,19.1%
SMILES,Pf Dd2 growth
Cc1ccc(CN2C(=O)C(O)(c3c(C)[nH]c4ccccc34)c3ccccc32)cc1 (stereo not given),-13.9%
Cc1cc(=O)n(CC(=O)Nc2ccc(Cl)cc2)c(N2CCC(C)CC2)n1,11.2µM*
COc1cccc(CC(=O)N2CCC3(CC2)CC(Cc2nc(-c4cccnc4)no2)CCO3)c1 (stereo not given),8.91µM*
COc1ccc(/C=C/C(=O)Nc2ccc3nc(N4CCCCC4)cc(C)c3c2)cc1OC,3.98µM*
Cc1cccc(C)c1-n1ncc(C(=O)Nc2ccc3c(c2)OCO3)c1C1CCN(C(=O)OC(C)(C)C)CC1,i
CCCC1=Nc2cc(C(=O)NC(C)c3ccccc3)ccc2Sc2ccc(C)cc21 (stereo not given),-13.8%
CN(C(=O)COc1ccc(F)cc1)C1CCc2nn(CC3CC3)c(=O)n2CC1 (stereo not given),19.5%
Cc1nn(C)c2nc(N3CCC(C#N)(c4ccccc4)CC3)sc12,-26.4%
Cc1ccc(O[C@H]2COCC[C@H]2NC(=O)c2cc(CC(C)C)nc(N)n2)cn1,-8.1%
Cc1ccc(-c2nnc(C3CN(C(=O)Cc4cccc(F)c4)CC34CCOCC4)o2)cc1 (stereo not given),i
CCCC(=O)N1Cc2ccccc2CC2(CCN(Cc3ccc(O)cc3)C2)C1 (stereo not given),12.6µM*
COc1ccc(C(=O)/C=C/c2cn(CC(O)CN(CC(C)C)CC(C)C)c3ccccc23)cc1 (stereo not given),3.16µM*
O=C(c1ccccc1)N1CCc2nc(-c3ccc(Cl)cc3)nc(-c3ccccc3)c2C1,i
Cc1ccc(NC(=O)CN2CCCc3nc(C4CC4)ncc3C2=O)cc1,-1.2%
CCn1ccc2oc(C)c(C(=O)NCc3ccccc3Cl)c2c1=O,-7.0%
CCOC(=O)c1sc(NC(=O)C(C)Sc2nc(-c3ccccc3)cc(C(F)(F)F)n2)c(C(=O)OC)c1C (stereo not given),0.708µM*
COc1ccc2[nH]cc(CCNC(=O)C3CCCN(C(C)=O)C3)c2c1 (stereo not given),-8.5%
CC(=O)Nc1cccc(-c2cc(C3=CCOCC3)c3cncn3c2)c1,i
CC(C)c1ccc(NC(=O)c2cnn3c(C(F)F)cc(-c4ccccc4)nc23)cc1,5.01µM*
CC(=O)N1CCC(Nc2ncccc2-c2cc(-c3ccccc3)nc3c(C)noc23)CC1,-19.3%[44.1 µM]
COCCN1C(=O)c2ccccc2C(C(=O)NC2CCCC2)C12CCCCC2 (stereo not given),11.8%
Cc1ccc(CCNC(=O)c2nnn3cc(C)[nH]c(=O)c23)cc1,i
COc1ccc(C(=O)NCCn2cc(SCc3cc(C)ccc3C)c3ccccc32)cc1,-17.8%
CCOC(=O)c1c(C)oc2nc(C)nc(NCC3CCN(Cc4ccc(C)cc4)CC3)c12,7.08µM*
Cc1ccc(C)c(NC(=O)c2ccc3c(c2)CCN3S(=O)(=O)c2ccccc2)c1,-19.2%
SMILES,Pf Dd2 growth
O=C(NCCOc1cccnc1)c1cn(Cc2cccc(C(F)(F)F)c2)nn1,-17.5%
CS(=O)(=O)N1CCC(OC2CCN(C(=O)Nc3cccc(Cl)c3)CC2)CC1,i
CC(C)Oc1ccc(CNC(=O)c2ccc3c(c2)nc2n3CCCCC2)cc1,-14.9%
C[S+](=O)([O-])N1CC2(CCCCN2Cc2ccc(Cl)cc2)Cc2ccccc21 (stereo not given),-26.9%
CC(=O)NC[C@@H]1C=C(C)[C@H](Cc2nc3ccccc3n2C)C[C@H]1C(C)C,i
O=C(NC1CCCCC1)c1ccc2c(c1)N(Cc1cccc(F)c1)C(=O)c1ccccc1S2,9.7%
